From the supplement of paper PMC10849652
About 8,800 targets were measured; listed, in parts, are those with a hit and a random draw of the rest. About 0.5% of all pairs of compound and target were hits. A number with no mark means an inactive call.

What was measured:
Assay in all cases: log2 fold change, soluble protein after heating vs DMSO (PISA); higher = thermal stabilisation; K562 lysate, 10 uM; active = over 0.2 and 3.5 SD of the protein, either way, in both replicates (recomputed)
[1] = compound: C#Cc1cccc(Nc2ncnc3cc(OCCOC)c(OCCOC)cc23)c1 [erlotinib]
Outline: (§1)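 K562 pellets were dounce-homogenised in PBS pH 7.4 containing 1 mM MgCl2, and the crude extract, at 1 mg/mL protein, was exposed to 10 μM compound for 30 min. Aliquots were heated for 3 min across 48°C-58°C, pooled, brought to 0.5% NP-40 at 4°C and spun at 21,000xg for 90 min, with the supernatant taken as soluble protein. TMTpro 16plex LC-MS/MS with equalised channel sums quantified that protein. Values are log-two fold changes in thermal stability relative to solvent controls, taken from duplicates.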

[2] = compound: C/C(=N\NC(=O)C1=CC(=CC=C1)S(=O)(=O)N2CCOCC2)/C3=C(C=CC(=C3)Cl)O
Outline: as §1

[3] = compound: C1=CC(=CC=C1C2=NC3=C(N2)C=C(C=C3)C(=O)N)OC4=CC=C(C=C4)Cl
Outline: as §1

[4] = compound: C1=CC2=C(C=CC(=C2)/C=C\3/C(=O)NC(=NCC4=CC=CS4)S3)N=C1
Outline: as §1

[5] = compound: C1=CC2=NC=CN=C2C=C1/C=C/3\C(=O)NC(=O)S3
Outline: as §1

[6] = compound: C1=CC=C(C=C1)C2=NC(=C(N2)C3=CC=NC=C3)C4=CC(=C(C=C4)Cl)O
Outline: as §1

[7] = compound: C1=CC=C2C(=C1)C3=NNC4=CC=CC(=C43)C2=O
Outline: as §1

[8] = compound: C1CCN(C1)C(=O)NC2=CC=CC(=C2)NC3=NC=C(C(=N3)NCCC4=CN=CN4)Br
Outline: as §1

[9] = compound: C1CN(CCC1(CC2=CC=C(C=C2)Cl)N)C3=NC=NC4=C3C=CN4
Outline: as §1

[10] = compound: C1COCCN1CCN2C3=CC=CC=C3N=C2NC(=O)C4=CC(=CC=C4)[N+](=O)[O-] [IRAK-1-4 Inhibitor I]
Outline: as §1

UniProt O00159, sequence (O00159 whole entry, looked up): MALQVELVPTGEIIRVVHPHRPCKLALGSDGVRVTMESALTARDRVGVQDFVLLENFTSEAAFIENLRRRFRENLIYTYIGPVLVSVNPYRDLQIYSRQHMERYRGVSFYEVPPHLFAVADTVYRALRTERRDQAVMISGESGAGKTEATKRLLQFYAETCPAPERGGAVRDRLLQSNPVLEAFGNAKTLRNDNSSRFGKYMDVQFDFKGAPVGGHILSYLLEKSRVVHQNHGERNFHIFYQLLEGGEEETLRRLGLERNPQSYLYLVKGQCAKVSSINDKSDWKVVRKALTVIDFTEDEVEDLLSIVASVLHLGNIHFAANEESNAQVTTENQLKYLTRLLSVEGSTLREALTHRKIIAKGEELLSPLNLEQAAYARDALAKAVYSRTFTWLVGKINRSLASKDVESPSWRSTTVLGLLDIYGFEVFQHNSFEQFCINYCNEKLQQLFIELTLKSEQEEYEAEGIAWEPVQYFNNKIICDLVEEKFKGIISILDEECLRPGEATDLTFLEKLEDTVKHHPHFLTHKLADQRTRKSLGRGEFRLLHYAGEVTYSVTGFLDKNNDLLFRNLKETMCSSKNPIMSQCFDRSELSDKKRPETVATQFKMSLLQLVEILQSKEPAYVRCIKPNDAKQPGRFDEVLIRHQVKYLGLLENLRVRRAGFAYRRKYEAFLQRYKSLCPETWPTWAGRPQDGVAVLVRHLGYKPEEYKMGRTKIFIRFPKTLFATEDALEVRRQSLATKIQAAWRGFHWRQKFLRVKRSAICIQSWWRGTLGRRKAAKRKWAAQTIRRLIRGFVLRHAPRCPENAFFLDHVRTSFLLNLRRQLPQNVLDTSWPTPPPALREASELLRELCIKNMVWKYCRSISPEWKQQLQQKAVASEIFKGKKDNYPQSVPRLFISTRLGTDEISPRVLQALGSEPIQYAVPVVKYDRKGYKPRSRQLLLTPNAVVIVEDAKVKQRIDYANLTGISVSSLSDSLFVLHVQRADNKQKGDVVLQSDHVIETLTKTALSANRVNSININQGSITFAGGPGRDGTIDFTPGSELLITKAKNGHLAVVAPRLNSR
UniProt Q99417, sequence (Q99417 whole entry, looked up): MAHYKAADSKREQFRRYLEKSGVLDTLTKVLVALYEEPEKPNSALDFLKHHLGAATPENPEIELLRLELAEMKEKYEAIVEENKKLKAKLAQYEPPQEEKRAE
UniProt Q8TEM1, sequence (Q8TEM1 whole entry, looked up): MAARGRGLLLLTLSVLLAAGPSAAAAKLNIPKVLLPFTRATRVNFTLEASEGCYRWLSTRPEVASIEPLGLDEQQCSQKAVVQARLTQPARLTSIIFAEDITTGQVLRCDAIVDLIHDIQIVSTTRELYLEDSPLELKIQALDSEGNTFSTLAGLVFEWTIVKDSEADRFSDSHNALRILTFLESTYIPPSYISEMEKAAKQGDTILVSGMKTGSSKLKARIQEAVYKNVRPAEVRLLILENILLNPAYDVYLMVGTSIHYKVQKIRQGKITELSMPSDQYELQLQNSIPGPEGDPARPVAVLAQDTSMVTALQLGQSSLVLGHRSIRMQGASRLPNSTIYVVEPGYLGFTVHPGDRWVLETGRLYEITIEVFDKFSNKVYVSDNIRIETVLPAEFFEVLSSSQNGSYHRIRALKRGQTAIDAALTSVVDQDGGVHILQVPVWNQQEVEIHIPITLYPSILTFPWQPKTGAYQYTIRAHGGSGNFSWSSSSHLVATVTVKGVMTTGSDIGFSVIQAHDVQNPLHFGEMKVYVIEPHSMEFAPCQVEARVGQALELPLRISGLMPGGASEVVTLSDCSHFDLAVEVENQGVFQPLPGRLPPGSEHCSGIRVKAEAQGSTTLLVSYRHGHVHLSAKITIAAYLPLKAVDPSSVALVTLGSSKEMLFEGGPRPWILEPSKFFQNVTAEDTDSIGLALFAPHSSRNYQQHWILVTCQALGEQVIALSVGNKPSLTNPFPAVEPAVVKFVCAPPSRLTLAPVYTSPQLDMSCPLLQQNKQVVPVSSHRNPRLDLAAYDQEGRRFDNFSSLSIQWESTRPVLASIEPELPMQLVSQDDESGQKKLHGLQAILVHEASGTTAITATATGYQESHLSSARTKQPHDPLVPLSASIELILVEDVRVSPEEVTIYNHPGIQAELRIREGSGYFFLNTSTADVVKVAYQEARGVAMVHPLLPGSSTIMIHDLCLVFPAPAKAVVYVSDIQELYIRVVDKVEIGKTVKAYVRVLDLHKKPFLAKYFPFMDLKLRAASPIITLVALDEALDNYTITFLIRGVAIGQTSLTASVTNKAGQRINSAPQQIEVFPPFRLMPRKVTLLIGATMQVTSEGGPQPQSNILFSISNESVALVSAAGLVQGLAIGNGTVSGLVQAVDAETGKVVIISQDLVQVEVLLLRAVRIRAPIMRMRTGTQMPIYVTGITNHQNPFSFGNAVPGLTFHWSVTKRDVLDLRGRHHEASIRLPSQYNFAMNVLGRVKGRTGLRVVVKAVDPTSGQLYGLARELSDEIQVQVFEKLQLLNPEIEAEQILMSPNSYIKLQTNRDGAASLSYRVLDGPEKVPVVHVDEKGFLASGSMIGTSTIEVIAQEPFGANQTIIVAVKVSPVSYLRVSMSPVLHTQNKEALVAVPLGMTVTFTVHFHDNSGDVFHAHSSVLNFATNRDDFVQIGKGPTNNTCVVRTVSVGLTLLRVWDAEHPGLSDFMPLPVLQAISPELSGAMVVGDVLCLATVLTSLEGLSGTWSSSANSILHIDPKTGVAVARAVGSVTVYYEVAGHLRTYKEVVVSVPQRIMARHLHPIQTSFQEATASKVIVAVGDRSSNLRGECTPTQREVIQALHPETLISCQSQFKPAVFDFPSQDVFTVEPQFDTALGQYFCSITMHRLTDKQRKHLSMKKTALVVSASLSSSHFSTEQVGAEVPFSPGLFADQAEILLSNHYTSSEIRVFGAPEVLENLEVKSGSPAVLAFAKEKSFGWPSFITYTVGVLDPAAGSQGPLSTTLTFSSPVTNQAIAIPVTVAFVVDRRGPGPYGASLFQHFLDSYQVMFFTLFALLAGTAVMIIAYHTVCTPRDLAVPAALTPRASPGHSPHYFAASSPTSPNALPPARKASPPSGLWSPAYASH
UniProt Q5TEU4, sequence (Q5TEU4 whole entry, looked up): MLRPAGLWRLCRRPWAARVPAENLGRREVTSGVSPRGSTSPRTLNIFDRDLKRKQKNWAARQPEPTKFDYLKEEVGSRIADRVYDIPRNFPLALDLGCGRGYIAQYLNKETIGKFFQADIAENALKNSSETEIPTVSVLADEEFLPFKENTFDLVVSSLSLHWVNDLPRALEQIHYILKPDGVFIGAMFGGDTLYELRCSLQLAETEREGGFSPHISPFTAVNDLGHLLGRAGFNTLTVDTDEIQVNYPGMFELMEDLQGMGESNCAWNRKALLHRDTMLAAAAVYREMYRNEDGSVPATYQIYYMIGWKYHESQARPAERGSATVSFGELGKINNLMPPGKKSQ
UniProt Q13330, sequence (Q13330 whole entry, looked up): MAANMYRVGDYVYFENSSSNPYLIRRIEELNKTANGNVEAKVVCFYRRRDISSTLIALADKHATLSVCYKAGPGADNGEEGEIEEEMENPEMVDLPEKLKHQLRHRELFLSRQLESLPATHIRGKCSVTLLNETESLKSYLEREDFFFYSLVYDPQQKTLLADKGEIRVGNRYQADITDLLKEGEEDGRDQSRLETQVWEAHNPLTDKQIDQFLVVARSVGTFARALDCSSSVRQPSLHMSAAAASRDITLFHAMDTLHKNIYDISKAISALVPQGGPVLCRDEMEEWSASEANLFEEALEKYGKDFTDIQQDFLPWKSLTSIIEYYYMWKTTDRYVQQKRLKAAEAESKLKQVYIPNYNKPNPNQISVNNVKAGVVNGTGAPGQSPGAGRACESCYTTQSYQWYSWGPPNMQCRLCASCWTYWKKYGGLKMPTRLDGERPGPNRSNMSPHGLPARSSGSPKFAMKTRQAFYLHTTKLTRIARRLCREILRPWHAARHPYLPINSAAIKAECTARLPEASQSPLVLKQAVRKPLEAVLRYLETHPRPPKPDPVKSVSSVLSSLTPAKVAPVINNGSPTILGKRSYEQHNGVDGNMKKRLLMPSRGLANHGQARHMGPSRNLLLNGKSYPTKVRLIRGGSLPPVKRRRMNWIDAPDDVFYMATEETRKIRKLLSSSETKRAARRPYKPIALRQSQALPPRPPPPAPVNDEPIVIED
UniProt Q9BZF3, sequence (Q9BZF3 whole entry, looked up): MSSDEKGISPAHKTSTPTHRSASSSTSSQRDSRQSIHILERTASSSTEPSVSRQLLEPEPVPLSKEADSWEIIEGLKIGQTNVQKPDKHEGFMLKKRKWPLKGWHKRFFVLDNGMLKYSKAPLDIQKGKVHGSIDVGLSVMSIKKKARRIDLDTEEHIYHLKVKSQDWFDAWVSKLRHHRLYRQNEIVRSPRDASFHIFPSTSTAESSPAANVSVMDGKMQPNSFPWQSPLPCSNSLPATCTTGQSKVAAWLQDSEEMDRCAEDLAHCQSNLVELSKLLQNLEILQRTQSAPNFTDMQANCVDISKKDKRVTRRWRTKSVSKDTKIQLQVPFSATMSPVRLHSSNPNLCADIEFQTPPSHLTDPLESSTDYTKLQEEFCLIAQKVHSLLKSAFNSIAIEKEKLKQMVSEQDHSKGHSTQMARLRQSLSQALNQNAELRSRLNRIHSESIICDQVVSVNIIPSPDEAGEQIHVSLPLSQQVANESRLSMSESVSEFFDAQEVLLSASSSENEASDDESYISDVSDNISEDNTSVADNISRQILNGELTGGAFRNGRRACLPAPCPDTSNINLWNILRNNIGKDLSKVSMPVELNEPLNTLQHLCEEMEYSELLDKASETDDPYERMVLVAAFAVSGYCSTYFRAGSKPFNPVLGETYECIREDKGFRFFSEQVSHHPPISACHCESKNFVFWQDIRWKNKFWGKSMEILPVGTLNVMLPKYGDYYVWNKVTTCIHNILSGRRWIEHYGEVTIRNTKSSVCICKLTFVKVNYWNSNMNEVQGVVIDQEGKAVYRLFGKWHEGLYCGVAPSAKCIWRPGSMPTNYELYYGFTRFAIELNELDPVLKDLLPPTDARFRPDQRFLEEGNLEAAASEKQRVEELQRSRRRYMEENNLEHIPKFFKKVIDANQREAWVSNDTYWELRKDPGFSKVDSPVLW

Target | log2 fold change [1] | log2 fold change [2] | log2 fold change [3] | log2 fold change [4] | log2 fold change [5] | log2 fold change [6] | log2 fold change [7] | log2 fold change [8] | log2 fold change [9] | log2 fold change [10]
NAP1L5 (UniProt Q96NT1) | -0.003 | -0.023 | 0.017 | -0.014 | -0.014 | 0.084 | -0.116 | -0.057 | 0 | -0.059
MT-CYB (UniProt P00156) | 0.076 | 0.141 | 0.027 | 0.024 | 0.015 | -0.229 | 0.126 | -0.105 | 0.025 | 0.028
OSGEP (UniProt Q9NPF4) | 0.012 | -0.002 | 0.041 | -0.148 | -0.236 (active) | 0.008 | -0.058 | 0.009 | -0.028 | -0.022
MTA1 (UniProt Q13330) | 0.006 | 0 | 0.013 | 0.017 | -0.036 | 0 | -0.035 | 0.002 | -0.008 | 0.015
NDUFAF5 (UniProt Q5TEU4) | -0.001 | 0.027 | 0.016 | 0.021 | -0.022 | 0.009 | 0.11 | 0.193 | -0.056 | 0.07
NPLOC4 isoform 2 (UniProt Q8TAT6) | -0.022 | 0.032 | -0.004 | 0.001 | -0.012 | 0.011 | -0.016 | -0.012 | 0.007 | 0.001
NUSAP1 (UniProt Q9BXS6) | -0.011 | -0.466 | 0.025 | -0.008 | -0.033 | 0.008 | 0.035 | 0.012 | 0.001 | -0.005
PAFAH1B3 (UniProt Q15102) | 0.037 | 0.032 | -0.017 | -0.017 | 0.022 | -0.009 | 0.005 | 0.025 | 0.027 | 0.005
NOB1 (UniProt Q9ULX3) | 0.011 | -0.028 | 0.012 | -0.016 | -0.02 | 0.023 | -0.016 | -0.016 | -0.027 | 0.011
MYO1C (UniProt O00159) | -0.002 | -0.005 | 0.003 | 0.017 | 0.006 | 0.047 | -0.003 | -0.021 | -0.032 | -0.055
NUP210 (UniProt Q8TEM1) | -0.018 | -0.019 | -0.049 | 0.036 | -0.004 | -0.046 | -0.157 | -0.008 | -0.001 | -0.009
NFATC2 (UniProt Q13469) | 0.002 | 0.067 | 0.014 | 0.032 | -0.016 | 0.002 | -0.144 | -0.018 | -0.049 | 0.033
NCAPD3 (UniProt P42695) | 0.023 | 0.021 | -0.012 | 0.006 | -0.003 | 0.012 | -0.043 | -0.004 | 0.042 | 0.03
PAN2 isoform 2 (UniProt Q504Q3) | 0 | -0.007 | -0.015 | -0.005 | 0.052 | 0.03 | 0 | -0.017 | -0.031 | 0.006
NELFCD (UniProt Q8IXH7) | 0.034 | 0.015 | 0.007 | 0.031 | -0.019 | -0.019 | -0.044 | -0.004 | 0.023 | -0.036
NMRAL1 (UniProt Q9HBL8) | 0.008 | 0.012 | -0.111 | -0.011 | -0.037 | -0.054 | 0.141 | 0.024 | 0.001 | -0.02
MYH11 isoform 2 (UniProt P35749) | -0.015 | 0.035 | 0.027 | -0.002 | -0.092 | 0.142 | -0.038 | -0.036 | 0.047 | 0.013
PAK4 (UniProt O96013) | 0 | -0.076 | 0.072 | 0.052 | -0.006 | -0.005 | 0.335 | 0.469 | 0.124 | -0.044
MSH6 (UniProt P52701) | 0.011 | 0.03 | -0.023 | 0.031 | 0.041 | 0.008 | -0.025 | 0 | -0.014 | -0.008
PARP14 (UniProt Q460N5) | 0.06 | -0.037 | 0.012 | -0.032 | 0.081 | 0.005 | -0.166 | -0.025 | 0.062 | -0.095
OLA1 (UniProt Q9NTK5) | 0.038 | 0.031 | 0.029 | -0.02 | 0.02 | 0.007 | -0.048 | 0.022 | 0.02 | -0.02
OGT (UniProt O15294) | 0.021 | 0.053 | 0.01 | -0.008 | 0.008 | 0.024 | -0.021 | -0.006 | 0.02 | -0.017
NDC1 (UniProt Q9BTX1) | -0.002 | 0.015 | 0.026 | 0.047 | 0.031 | -0.005 | -0.077 | 0.013 | 0.024 | 0.026
OSBP (UniProt P22059) | -0.023 | -0.056 | 0.037 | -0.006 | 0.017 | -0.031 | -0.031 | -0.016 | 0.016 | -0.112
MYCBP (UniProt Q99417) | 0.007 | -0.001 | 0.011 | 0.007 | 0 | 0.019 | 0 | 0.024 | 0.076 | 0.04
PAIP2 (UniProt Q9BPZ3) | 0.044 | 0.041 | -0.016 | -0.01 | 0.004 | -0.054 | -0.053 | -0.044 | 0.022 | 0.017
OSBP2 (UniProt Q969R2) | -0.019 | -0.254 | 0.08 | 0.032 | -0.039 | -0.077 | -0.075 | 0.037 | -0.01 | -0.061
OSBPL6 isoform 5 (UniProt Q9BZF3) | 0.182 | 0.398 (active) | 0.09 | -0.006 | -0.012 | 0.257 | 0.107 | -0.029 | -0.015 | -0.08
MRPS18A isoform 2 (UniProt Q9NVS2) | 0.024 | -0.038 | 0.038 | 0.112 | -0.035 | -0.053 | -0.013 | 0.009 | 0.004 | 0.015
NUDT5 (UniProt Q9UKK9) | -0.013 | -0.051 | 0.046 | 0.027 | -0.001 | -0.002 | -0.023 | -0.026 | 0.014 | 0.005
